Screening data as filed in PubChem BioAssay.
In the library only some 4.6% were active in any assay of this set; here they are far more common.
tim10-1 inh: inhibits growth of tim10-1 mutant yeast | S. cerevisiae tim10-1 ts strain growth, BacTiter-Glo, 24 h | inhibition, % at 20 µM | actives 2.2% (n = 330,000) | AID 463190;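 active = inhibition of at least 40%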;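 note: mutant grown at 25 °C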
V-ATPase pHluor: regulators of yeast V-ATPase proton transport. S. cerevisiae, pHLuorin cytosolic pH fluorescence. response, % at 10 µM. actives 0.37% (n = 350,000); in the data active = response mostly above about 7.3%, no sharp cut-off; inactive = mostly below about 5.4%; note: actives read high
TIM10 inh: inhibits growth of TIM10 yeast strain; S. cerevisiae TIM10 strain growth, BacTiter-Glo luminescence, 24 h; inhibition, % at 10 µM; actives 1.4% (n = 330,000); AID 463195;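 active = inhibition of 40% or more at the single tested concentration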;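 note: wild-type TIM10 isogenic control strain grown at permissive 25 °C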
SKKanGAS inh: SKKanGAS growth inhibition | inhibition, % at 7.5 µM | actives 1.3% (n = 300,000) | AID 1662 | S. pyogenes SKKanGAS, kanamycin growth, BacTiter-Glo, 6 h;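 active = mean replicate score, as percent of positive control median, at least 50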;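 note: strain carries kanamycin resistance gene driven by streptokinase promoter and grows in 40 µg/ml kanamycin; loss of luminescence reflects streptokinase promoter inhibition or plain growth inhibition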
tim23-1 inh: growth inhibitors of tim23-1 mutant yeast; inhibition, % at 20 µM; actives 1.3% (n = 330,000); S. cerevisiae tim23-1 growth, BacTiter-Glo luminescence, 24 h; AID 463212;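 active = growth inhibition of the mutant yeast at or above 50%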;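 note: temperature-sensitive mutant grown at 25 °C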
PfHsp90 yeast 2: growth inhibition of yeast expressing Plasmodium Hsp90 | S. cerevisiae expressing PfHsp90, BacTiter-Glo ATP, 48 h; yeast lacking PDR1 and PDR3 efflux regulators | inhibition, % at 9.4 µM | actives 0.32% (n = 310,000) | AID 504621;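 active = every replicate shows inhibition above about 80%, whatever the replicate mean, limit read from the data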
tim10-1 confirm: confirmation of tim10-1 mutant yeast growth inhibitors | shares compounds with tim10-1 inh | S. cerevisiae tim10-1 ts strain growth, BacTiter-Glo, 24 h | inhibition, % at 20 µM | actives 56% (n = 7,400);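 active = inhibition of yeast growth at or above a set limit in either of two repeat tests at 20 µM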;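 note: tim10-1 mutant grown at permissive 25 °C to find synthetic lethal compounds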
TIM10 conf: TIM10 yeast growth inhibition, confirmed. AID 463215. shares compounds with TIM10 inh. actives 63% (n = 4,600). S. cerevisiae tim10 strain growth, BacTiter-Glo luminescence, 24 h. inhibition, % at 10 µM;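 active = inhibition of yeast growth at or above a set limit in either of two replicates at 10 µM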; note: this counterscreen used the strain with wild-type TIM10
tim23-1 confirm: confirmation of tim23-1 mutant yeast growth inhibitors. AID 463218. S. cerevisiae tim23-1 growth, BacTiter-Glo luminescence, 24 h. inhibition, % at 20 µM. actives 83% (n = 4,400). shares compounds with tim23-1 inh;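 active = inhibition above about 39% in either of two replicate wells at 20 µM, limit read from the data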;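 note: temperature-sensitive tim23-1 mutant grown at 25 °C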
Of the large screens only hits and unclear results are named; the others gave an inactive call (follow-up assays come after a bar, where shown).

Cc1ncoc1C(=O)NC1CC(C)(C)Cc2c1cnn2-c1ccccc1 (stereo not drawn)	none
CN(C)C(CNC(C(=O)Nc1ccc([N+](=O)[O-])cc1Br)c1ccccc1)c1ccccc1 (stereo not drawn)	none
CCOc1ccc(C(=O)OCC(=O)Nc2ccc(SC(F)F)cc2)cc1OCC	none
CCCC(=O)c1ccc(N2CCN(C(=O)c3ccccc3Br)CC2)c(F)c1	tim10-1 inh 46.3, tim23-1 inh 52.5 | tim10-1 confirm 37.8 | tim23-1 confirm 47.0
CCOc1ccc(C(C)(C)C)cc1S(=O)(=O)N1CC(C)OC(C)C1 (stereo not drawn)	tim10-1 inh 43.6, tim23-1 inh 55.0 | tim10-1 confirm inactive | tim23-1 confirm 42.1
CCOc1ccccc1C(=O)Nc1cc2c(cc1N1CCCC1)n(CC)c(=O)n2CC	tim10-1 inh 48, tim23-1 inh 57 | tim10-1 confirm inactive | tim23-1 confirm 51
Cc1sc(NC(=O)c2ccco2)c(C(Nc2ccccn2)c2ccccc2)c1C (stereo not drawn)	none | tim10-1 confirm inactive
O=C(O)c1ccc(S(=O)(=O)/N=C2\C=C(Nc3ccccc3F)C(=O)c3ccccc32)cc1	tim10-1 inh 79.1, TIM10 inh 74.4, SKKanGAS inh 88.3, tim23-1 inh 81.1 | tim10-1 confirm 84.0 | TIM10 conf 73.5 | tim23-1 confirm 89.2
O=C(Nc1nc2cc3c(cc2s1)OCCO3)c1ccco1	tim10-1 inh 49, TIM10 inh 43, SKKanGAS inh 62, tim23-1 inh 75 | tim10-1 confirm 41 | TIM10 conf 41 | tim23-1 confirm 60
CCOC(=O)NC1(NC(C)C)Oc2ccccc2O1	none
CCOC(=O)c1c2c(n(C)c1C)C(=O)C(=O)c1ccc(Br)cc1-2	tim10-1 inh 57, TIM10 inh 66, SKKanGAS inh 59, tim23-1 inh 56 (no result: PfHsp90 yeast 2) | tim10-1 confirm inactive | TIM10 conf 44 | tim23-1 confirm 47
CC1=NN(C(N)=S)C(=O)C1N=Nc1cccc2ccccc12 (stereo not drawn)	none (no result: tim10-1 inh, V-ATPase pHluor, TIM10 inh, tim23-1 inh, PfHsp90 yeast 2)
CC(=O)NN1C(=O)/C(=C2/Sc3ccc(Cl)cc3N2C)SC1=S	none
Cc1c(Cl)cccc1NC(=O)Nc1cc(C(C)(C)C)on1	tim10-1 inh 59, tim23-1 inh 59 | tim10-1 confirm 26 | tim23-1 confirm 45
COc1ccc(-c2csc(NC(=O)c3ccc(C(C)(C)C)cc3)c2C(=O)O)cc1	tim10-1 inh 84.5, TIM10 inh 73.4, SKKanGAS inh 81.8, tim23-1 inh 84.7 (no result: PfHsp90 yeast 2) | tim10-1 confirm 83.3 | TIM10 conf 92.3 | tim23-1 confirm 89.5
CC(C)[n+]1ccn(C2=C([O-])c3ccccc3C(=O)/C2=N\S(=O)(=O)c2ccccc2)c1	none
CC1CCCCN1C(=O)CN1CCN(S(=O)(=O)c2ccc(Br)cc2Cl)CC1 (stereo not drawn)	tim10-1 inh 43, tim23-1 inh 52 (no result: SKKanGAS inh) | tim10-1 confirm inactive | tim23-1 confirm 43
CCCn1cc(CN2CCC(N3CCC(C(=O)N4CCOCC4)CC3)CC2)c(C)n1	none
Cc1ccc(-c2nnc(N3CCCCC3)c3ccccc23)cc1S(=O)(=O)NCC1CCCO1 (stereo not drawn)	none
CCC(Sc1nc2ccncc2[nH]1)C(=O)Nc1cc(Cl)ccc1C (stereo not drawn)	none
COc1ccc(/C(N)=N/OC(=O)/C=C/c2ccccc2)cc1	tim10-1 inh 62.0, TIM10 inh 60.7, tim23-1 inh 80.0 | tim10-1 confirm 40.6 | TIM10 conf 68.1 | tim23-1 confirm 72.2
CC1=C(C(N)=O)C(c2ccc(Cl)cc2)n2nc(CCCO)nc2N1 (stereo not drawn)	none
CNc1nc(SCc2ccccc2Cl)nc2c1CCCC2	tim10-1 inh 41.9, TIM10 inh 46.3, tim23-1 inh 54.3 | tim10-1 confirm 42.9 | TIM10 conf 44.7 | tim23-1 confirm 59.7
C=CCn1c(=O)c2c(nc3n2CCCN3CCc2ccc(OC)c(OC)c2)n(C)c1=O	none
